Source: PubChem (National Center for Advancing Translational Sciences (NCATS))
The list is not random: actives were taken first. Their share in the collection is about 7.3%.
ELG1 genotoxic = inducers of genotoxicity in HEK293T ELG1-luciferase cells; HEK293T ELG1-luciferase reporter, luminescence, 16 h; Potency, µM (highest dose often 46 µM), most hits filed as activators; 1.3% of 330,000 active; AID 504466; note: nearly all actives have a fitted effect of over 60% in size
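Luminescence read-out: rising ELG1-luciferase signal, reflecting elevated ELG1 protein under genetic stress, flags genotoxic compounds. Cells were treated for 16 hr at 37 °C before ONE-Glo detection.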
FLuc counter = firefly luciferase modulation, counter-screen for miR-21 project. P08659. purified FLuc, Km substrates, luminescence inhibition. Potency, µM (highest dose often 57.5 µM), most hits filed as inhibitors. 6.9% of 360,000 active; note: nearly all actives have a fitted effect of over 55% in size
Target sequence (P08659 whole entry, looked up): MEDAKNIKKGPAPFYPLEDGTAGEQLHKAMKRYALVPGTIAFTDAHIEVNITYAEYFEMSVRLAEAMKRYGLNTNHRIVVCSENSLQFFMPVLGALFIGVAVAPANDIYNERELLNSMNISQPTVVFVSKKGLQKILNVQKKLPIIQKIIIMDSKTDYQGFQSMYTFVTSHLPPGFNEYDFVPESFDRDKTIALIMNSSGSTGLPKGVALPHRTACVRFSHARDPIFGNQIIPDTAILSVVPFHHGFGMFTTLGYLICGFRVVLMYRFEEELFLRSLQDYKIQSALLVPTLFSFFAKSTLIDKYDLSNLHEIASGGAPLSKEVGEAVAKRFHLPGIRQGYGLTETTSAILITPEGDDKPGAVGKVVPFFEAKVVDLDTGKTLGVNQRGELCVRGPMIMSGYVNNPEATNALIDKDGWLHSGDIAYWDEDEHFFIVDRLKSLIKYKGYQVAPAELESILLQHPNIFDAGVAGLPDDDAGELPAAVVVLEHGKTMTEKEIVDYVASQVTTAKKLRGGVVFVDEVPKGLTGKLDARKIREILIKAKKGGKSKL
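Purified P. pyralis luciferase (10nM final) with 10uM D-luciferin and 10uM ATP (Km levels) in 50mM Tris acetate pH 7.5, 10mM Mg acetate, 0.01% Tween-20, 0.05% BSA; qHTS 6-point titration, ~60 µM downward; luminescence read.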
Rab9 prom act = activators of Rab9 promoter; Huh7 Rab9 promoter-luciferase reporter, luminescence, 24 h; Potency, µM (titrated, usually from 9.22 µM), most hits filed as activators; 2.8% of 320,000 active; AID 485297; note: nearly all actives have a fitted effect of over 60% in size
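Huh7 cells stably carrying Rab9 promoter–luciferase reporter, plated 1500 cells/well, compound added after 2 h and incubated 24 h at 37 °C; luciferase luminescence then read after 10 min with detection reagent.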
SMN2 splice up = increases expression of the SMN2 splice variant; Potency, µM (doses to about 46.1 µM), most hits filed as activators; 2.8% of 210,000 active; HEK293 SMN2-luciferase splicing reporter, luminescence, 30-36 h; note: nearly all actives have a fitted effect of over 55% in size
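qHTS luciferase splicing reporter: luminescence rises when SMN2 exon 7 is included in transfected HEK293 cells. Compound exposure lasted 30-36 h at 37C, with 4.5 mM final sodium butyrate as control, followed by a ONE-Glo read.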
NPC1 promoter act = activates the NPC1 promoter; Huh7 NPC1 promoter luciferase reporter, 24 h; 2.4% of 320,000 active; Potency, µM (highest dose often 9.22 µM), actives largely listed as activators; note: nearly all actives have a fitted effect of over 60% in size
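Stably transfected Huh7 (NPC1 promoter→luciferase), 1500 cells/well in Opti-MEM + 10% FBS, 2 h settle, then compound 24 h at 37 °C. Luminescence after 10 min with Amplite reagent.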
KinaseGlo FLuc = counter-screen: inhibitors of Kinase-Glo firefly luciferase; Kinase-Glo luciferase, ATP luminescence, 8 min; Q27757; AID 1379; Potency, µM (titrated, usually from 38.3 µM), actives largely listed as inhibitors; 0.28% of 200,000 active; note: nearly all actives have a fitted effect of over 60% in size
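Light output from Kinase-Glo luciferase with luciferin and 10 uM ATP in 50 mM imidazole pH 7.2, KCl, MgCl2, Tween 20, BSA; compound pin-delivered, 8-min ambient incubation, then luminescence read.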
Hits are given with their value; i = inactive; ? = inconclusive; nt = no result shown. Calls come from the whole dose curve; as a rule, active = well fitted curve in the direction sought with a large enough effect; inconclusive = small, poorly fitted or top-dose-only effect, or another doubt; inactive = no such curve, though single readings can be large; an effect the other way counts as inactive or inconclusive.

SMILES	ELG1 genotoxic	FLuc counter	Rab9 prom act	SMN2 splice up	NPC1 promoter act	KinaseGlo FLuc
COc1ccccc1/C=C/c1nc(C#N)c(N(C)C)o1	21µM	7.6µM	?	10µM	?	nt
COc1ccc(/C=C/C(=O)NCCCc2ccccc2)cc1	i	?	i	i	i	i
CCOc1cc(/C=C2/C(=N)N3C(=NC2=O)SN=C3S(=O)(=O)CC)ccc1OC(=O)c1ccco1	i	i	i	nt	i	nt
CCOc1ccc(NC(=O)c2cnsn2)cc1	1.5µM	6µM	0.56µM	?	1.4µM	i
COc1cccc(NC(=O)C2CCCN(c3nnc(-n4c(C)ccc4C)s3)C2)c1 (stereo not drawn)	nt	i	nt	i	nt	nt
CC(=O)c1c(C)nc(-c2cccc([N+](=O)[O-])c2)n1O	i	i	i	i	i	i
CC(C)NC(=O)c1cc(-c2cccs2)on1	4.47µM	15.1µM	2.82µM	12.6µM	3.16µM	i
CN1C(C(=O)NC(C)(C)C)=CC(c2ccc3c(c2)OCO3)=NS1(=O)=O	nt	i	nt	nt	nt	nt
Cc1c(OCC(F)(F)F)ccnc1CSc1nc2ccccc2[nH]1	i	12µM	?	i	?	i
C=CCNC(=O)COc1ccccc1C#N	i	i	i	i	i	i
Cn1c(COc2ccc(F)cc2)nc2ccccc21	?	13µM	3.5µM	nt	2.5µM	nt
CC(=O)Oc1ccc(-c2nc3ccccc3c(=O)o2)cc1	i	9.5µM	i	nt	i	nt
CCc1ccc2nc(NC(=O)c3cc(C)on3)sc2c1	i	6µM	?	?	i	i
CN(CC(=O)Nc1cccc(F)c1)C(=O)c1ccc(OCc2cn3ccccc3n2)cc1	i	nt	nt	nt	nt	nt
Cc1ccc(C(=O)COC(=O)COc2ccccc2[N+](=O)[O-])s1	i	i	i	nt	i	nt
Cc1ccc(-c2nn(-c3ccccc3)cc2CN(C)C(=O)CCC(=O)O)cc1C	i	19µM	i	i	i	i
O=C(C1CC1)N1CCN(c2nc3c(F)cc(F)cc3s2)CC1	nt	i	nt	nt	nt	nt
CCCCn1c(N)c(N(CC(C)C)C(=O)CSc2n[nH]c(-c3ccc(C)cc3)n2)c(=O)[nH]c1=O	i	11µM	i	nt	i	nt
CC1CCN(c2ccc(-c3cccc(NC(=O)c4ccco4)c3)nn2)CC1	0.517µM	0.151µM	1µM	nt	1.26µM	nt
COc1cc2c(cc1NC(=O)COCC(=O)O)oc1ccccc12	i	16.9µM	i	nt	i	nt
COc1ccc(/C=C2\NC(=O)C(C=NCc3ccccc3)=C2O)cc1	i	?	i	i	i	i
Cc1ccc(C)c(S(=O)(=O)c2cn(C)c3cc(N4CCCCC4C)c(F)cc3c2=O)c1 (stereo not drawn)	nt	i	nt	nt	nt	nt
Cc1ccc(C(=O)Nc2ccc(N3CCN(C)CC3)cc2)cc1C	1.8µM	3.4µM	0.71µM	nt	0.79µM	nt
CCOc1ccc(OCC)c(NC(=O)c2nnn(CC(=O)Nc3ccc(C)cc3C)c2N)c1	nt	i	nt	i	nt	nt
COc1ccc(/C=C2/CC/C(=C\c3ccc(OC)c(OC)c3OC)C2=O)c(OC)c1OC	i	i	i	i	i	i
SMILES	ELG1 genotoxic	FLuc counter	Rab9 prom act	SMN2 splice up	NPC1 promoter act	KinaseGlo FLuc
CC(=O)Nc1ccc2nc(-c3cccs3)[nH]c2c1	?	12µM	2.5µM	?	?	i
COc1ccc(/C=C/C(=O)c2c(C)nc3ccccn23)cc1	i	7.6µM	3.5µM	i	?	i
COC(=O)c1nn(-c2ccc3c(c2)CCN3C(C)=O)cc1O	?	0.536µM	3.16µM	?	0.501µM	11.2µM
CCC1CN(C(=O)N2CCC(C(=O)NCc3ccc(N(C)C)cc3)CC2)c2ccccc2O1 (stereo not drawn)	nt	i	nt	nt	nt	nt
Cc1cc2oc(C(=O)Nc3ccc(S(=O)(=O)N(C)c4ccccc4)cc3)cc(=O)c2cc1C	nt	i	nt	i	nt	nt
O=C(Nc1ccccc1F)C(=O)c1cn(CC(=O)N2CCCCC2)c2ccccc12	i	5.36µM	i	?	i	i
O=S(=O)(NCC(c1ccco1)S(=O)(=O)c1ccccc1)c1cc(F)ccc1F (stereo not drawn)	nt	i	nt	nt	nt	nt
Cc1nc2ccccc2c2oc(C(=O)NCCN3CCCCC3C)cc12 (stereo not drawn)	i	i	i	i	i	i
COC(=O)CNC(=O)C1(CC(C)C)C=CCN1C(C)=O (stereo not drawn)	nt	nt	nt	13µM	nt	i
Cc1cc(C(=O)C(=O)O)c(C)n1-c1ccc(Cl)cc1	i	i	i	i	i	i
O=C(O)c1cccc(Nc2ccnc(Nc3cccc(C(=O)O)c3)n2)c1	?	6µM	?	nt	?	nt
CC1CCc2c(sc(NC(=O)C3CCCO3)c2C#N)C1 (stereo not drawn)	?	11µM	3.2µM	11µM	3.5µM	i
CCCc1ccc(-c2ccc(/C=C/C(=O)O)cc2)nc1	i	0.54µM	i	i	i	i
CCOC(=O)C(C)n1nc(C)c2sc3ccccc3c2c1=O (stereo not drawn)	i	i	i	i	i	i
CCCCCN(C(=O)CCC(=O)OCC(=O)c1ccc(CCC)cc1)c1c(N)n(CCCC)c(=O)[nH]c1=O	i	2.7µM	i	nt	i	nt
O=C(O)c1ccc2c(c1)C(=O)N(CCC1=CCCCC1)C2=O	i	i	i	i	i	i
CO[C@@H](CCO)C[C@H]1O[C@H](C(=O)OC(C)C)CC[C@@H]1C	nt	nt	nt	i	nt	i
CCOC(=O)C1=C(CN2CCN(c3cccc(OC)c3)CC2)NC(=O)NC1c1ccc(OC)cc1 (stereo not drawn)	nt	i	nt	nt	nt	nt
O=[N+]([O-])c1ccc(-c2ccc(/C=N/O)o2)cc1	?	?	i	nt	i	nt
Brc1ccc(-c2cn3cc(Cc4ccccc4)sc3n2)cc1	nt	0.34µM	nt	i	nt	nt
CCCOc1ccc(C2C(=O)N(C3CCCCCC3)CC(=O)N2CCC2=CCCCC2)cc1OC (stereo not drawn)	nt	i	nt	nt	nt	nt
Clc1ccccc1Cc1cn2cc(-c3ccccc3)nc2s1	nt	0.17µM	nt	2.5µM	nt	nt
COc1ccc(OCc2cc(C(=O)N3CCN(C4CCCC4)CC3)no2)c(Cl)c1	?	21µM	?	nt	3.2µM	nt
Cc1c(-c2nc(N)nc(Nc3ccccc3)n2)oc2ccccc12	7.3µM	4.8µM	2.5µM	11µM	1.4µM	i
Cc1ccc(NCCC(=O)c2cccc([N+](=O)[O-])c2)c(C)c1	i	24µM	i	i	i	i
CCOc1ccc2nc(N3CCN(C(=O)c4ccco4)CC3)sc2c1	nt	21µM	nt	nt	nt	nt
CCC(C)N(C(=O)CSc1nc(C)nc2ccccc12)C1CCS(=O)(=O)C1 (stereo not drawn)	i	i	i	nt	i	nt
C=C(COC)C1=CCC(C(=O)OC)(C(=O)OC)[C@@H](C[N+](=O)[O-])c2ccccc21	nt	nt	nt	i	nt	i
CC12CCC(=O)N1C(C(=O)Nc1nc3ccc(Cl)cc3s1)CS2 (stereo not drawn)	i	?	i	nt	i	nt
Cc1cc(C)cc(C(=O)OCC(=O)N2CCCC2)c1	i	i	i	nt	i	nt
